# According to ChEMBL document CHEMBL1961873, “Compounds: GSK PKIS; Assays: Nanosyn kinase panel” (2012):
# Assays:
# [1] = biological target: Sphingosine kinase 1 (Homo sapiens) (UniProt Q9NYA1); conditions: at 1 µM;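 note: mean SPHK1 inhibition value reported from the GSK PKIS kinase panel screen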
# [2] = biological target: T1, Sphingosine kinase 2 (Homo sapiens) (UniProt Q9NRA0); conditions: at 0.1 µM
# T1 sequence (whole entry): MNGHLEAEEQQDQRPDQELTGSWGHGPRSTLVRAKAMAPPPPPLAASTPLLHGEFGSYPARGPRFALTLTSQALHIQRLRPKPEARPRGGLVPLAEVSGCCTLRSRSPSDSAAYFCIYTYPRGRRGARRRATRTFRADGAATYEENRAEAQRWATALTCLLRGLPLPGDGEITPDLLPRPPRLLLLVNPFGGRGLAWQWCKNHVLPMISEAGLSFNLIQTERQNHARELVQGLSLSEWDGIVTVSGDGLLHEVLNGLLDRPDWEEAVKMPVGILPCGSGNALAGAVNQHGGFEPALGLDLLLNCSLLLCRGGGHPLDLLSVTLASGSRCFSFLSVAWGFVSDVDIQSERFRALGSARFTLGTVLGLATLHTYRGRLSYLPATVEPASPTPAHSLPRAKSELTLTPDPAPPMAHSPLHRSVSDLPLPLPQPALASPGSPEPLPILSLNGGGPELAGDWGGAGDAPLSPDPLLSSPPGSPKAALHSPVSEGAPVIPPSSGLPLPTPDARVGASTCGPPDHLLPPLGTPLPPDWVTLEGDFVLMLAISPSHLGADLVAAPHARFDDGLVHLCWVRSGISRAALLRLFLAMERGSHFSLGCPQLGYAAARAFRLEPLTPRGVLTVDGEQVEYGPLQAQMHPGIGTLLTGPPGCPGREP
# [3] = biological target: T1, Sphingosine kinase 2 (Homo sapiens); conditions: at 1 µM
# [4] = biological target: Casein kinase II subunit alpha (Homo sapiens) (UniProt P68400); conditions: at 0.1 µM
# Sequence of Casein kinase II subunit alpha (Homo sapiens) (P68400 whole entry, looked up): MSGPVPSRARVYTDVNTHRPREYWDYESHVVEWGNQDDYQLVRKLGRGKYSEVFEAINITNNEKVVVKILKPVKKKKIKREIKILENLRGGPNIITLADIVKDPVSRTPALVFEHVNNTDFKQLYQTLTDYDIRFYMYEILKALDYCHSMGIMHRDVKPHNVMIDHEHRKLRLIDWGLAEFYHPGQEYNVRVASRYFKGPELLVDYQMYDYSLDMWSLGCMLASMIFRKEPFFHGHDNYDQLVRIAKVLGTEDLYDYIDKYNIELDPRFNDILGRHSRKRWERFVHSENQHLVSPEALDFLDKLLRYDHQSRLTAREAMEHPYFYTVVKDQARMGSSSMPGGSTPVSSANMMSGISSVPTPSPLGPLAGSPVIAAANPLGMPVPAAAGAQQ
# [5] = biological target: Casein kinase II subunit alpha (Homo sapiens) (UniProt P68400); conditions: at 1 µM
# [6] = biological target: T2, Inhibitor of nuclear factor kappa-B kinase subunit alpha (Homo sapiens) (UniProt O15111); conditions: at 0.1 µM
# T2 sequence (whole entry): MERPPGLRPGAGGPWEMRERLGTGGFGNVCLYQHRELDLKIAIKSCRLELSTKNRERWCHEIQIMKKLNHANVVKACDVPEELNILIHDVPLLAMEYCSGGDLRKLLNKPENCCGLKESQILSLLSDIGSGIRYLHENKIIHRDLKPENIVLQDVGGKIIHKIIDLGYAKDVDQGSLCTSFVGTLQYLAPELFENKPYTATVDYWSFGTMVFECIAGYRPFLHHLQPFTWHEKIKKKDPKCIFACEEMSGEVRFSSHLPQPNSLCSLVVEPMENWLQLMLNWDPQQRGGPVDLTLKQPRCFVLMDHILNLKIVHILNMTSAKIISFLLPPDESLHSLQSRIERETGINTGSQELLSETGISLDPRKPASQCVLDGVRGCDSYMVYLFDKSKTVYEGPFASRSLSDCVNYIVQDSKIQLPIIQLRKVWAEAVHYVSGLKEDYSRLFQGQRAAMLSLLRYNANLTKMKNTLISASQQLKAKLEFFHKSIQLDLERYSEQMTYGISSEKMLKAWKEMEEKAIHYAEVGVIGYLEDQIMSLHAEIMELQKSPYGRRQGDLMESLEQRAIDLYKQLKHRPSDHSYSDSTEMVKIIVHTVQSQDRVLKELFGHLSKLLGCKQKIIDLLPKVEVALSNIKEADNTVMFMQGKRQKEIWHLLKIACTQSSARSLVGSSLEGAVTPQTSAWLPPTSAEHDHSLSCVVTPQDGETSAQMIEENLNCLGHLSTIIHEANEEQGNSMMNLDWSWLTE
# [7] = biological target: T2, Inhibitor of nuclear factor kappa-B kinase subunit alpha (Homo sapiens); conditions: at 1 µM
# [8] = biological target: T3, Inhibitor of nuclear factor kappa-B kinase subunit beta (Homo sapiens) (UniProt O14920); conditions: at 0.1 µM
# T3 sequence (whole entry): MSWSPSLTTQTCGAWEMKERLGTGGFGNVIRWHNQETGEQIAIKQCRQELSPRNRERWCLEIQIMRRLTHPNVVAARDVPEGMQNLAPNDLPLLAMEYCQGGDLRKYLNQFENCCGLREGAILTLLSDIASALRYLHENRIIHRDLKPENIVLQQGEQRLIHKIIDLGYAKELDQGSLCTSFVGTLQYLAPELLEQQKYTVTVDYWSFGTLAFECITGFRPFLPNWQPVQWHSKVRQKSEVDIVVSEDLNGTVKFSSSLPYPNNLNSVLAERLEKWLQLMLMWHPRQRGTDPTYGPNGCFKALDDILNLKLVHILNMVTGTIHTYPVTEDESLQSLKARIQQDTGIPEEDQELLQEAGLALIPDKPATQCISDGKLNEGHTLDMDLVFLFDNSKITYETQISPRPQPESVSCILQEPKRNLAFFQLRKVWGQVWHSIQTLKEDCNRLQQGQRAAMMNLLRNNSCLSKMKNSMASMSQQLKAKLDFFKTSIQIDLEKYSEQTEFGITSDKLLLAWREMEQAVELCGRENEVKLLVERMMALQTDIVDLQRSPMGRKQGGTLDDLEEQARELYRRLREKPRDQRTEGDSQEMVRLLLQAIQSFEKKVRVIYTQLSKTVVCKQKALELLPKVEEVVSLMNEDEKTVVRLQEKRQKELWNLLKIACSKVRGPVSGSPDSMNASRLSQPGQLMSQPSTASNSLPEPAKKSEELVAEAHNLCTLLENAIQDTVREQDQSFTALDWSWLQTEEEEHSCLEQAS
# [9] = biological target: T3, Inhibitor of nuclear factor kappa-B kinase subunit beta (Homo sapiens); conditions: at 1 µM
# [10] = biological target: T4, Inhibitor of nuclear factor kappa-B kinase subunit epsilon (Homo sapiens) (UniProt Q14164); conditions: at 0.1 µM
# T4 sequence (whole entry): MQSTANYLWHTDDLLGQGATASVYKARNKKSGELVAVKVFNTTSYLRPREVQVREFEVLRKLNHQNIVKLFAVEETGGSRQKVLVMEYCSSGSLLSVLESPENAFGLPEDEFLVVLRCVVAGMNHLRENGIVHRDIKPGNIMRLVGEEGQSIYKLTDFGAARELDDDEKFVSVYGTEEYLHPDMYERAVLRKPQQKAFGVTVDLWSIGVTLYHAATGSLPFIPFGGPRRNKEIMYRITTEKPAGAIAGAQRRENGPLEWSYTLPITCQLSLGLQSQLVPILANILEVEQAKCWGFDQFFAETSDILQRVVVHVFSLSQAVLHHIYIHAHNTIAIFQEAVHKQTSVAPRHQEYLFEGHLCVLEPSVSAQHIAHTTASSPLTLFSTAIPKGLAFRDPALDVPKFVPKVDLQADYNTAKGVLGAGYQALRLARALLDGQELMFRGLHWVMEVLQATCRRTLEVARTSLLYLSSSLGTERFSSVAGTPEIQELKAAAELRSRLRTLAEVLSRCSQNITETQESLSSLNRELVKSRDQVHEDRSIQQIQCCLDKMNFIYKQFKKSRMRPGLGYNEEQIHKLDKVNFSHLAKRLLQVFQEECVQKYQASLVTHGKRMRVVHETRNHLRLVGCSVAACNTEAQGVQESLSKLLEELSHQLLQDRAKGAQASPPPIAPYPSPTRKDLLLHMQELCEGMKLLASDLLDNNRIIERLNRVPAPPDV
# [11] = biological target: T4, Inhibitor of nuclear factor kappa-B kinase subunit epsilon (Homo sapiens); conditions: at 1 µM
# [12] = biological target: T5, Serine/threonine-protein kinase Nek1 (Homo sapiens) (UniProt Q96PY6); conditions: at 0.1 µM
# T5 sequence (whole entry): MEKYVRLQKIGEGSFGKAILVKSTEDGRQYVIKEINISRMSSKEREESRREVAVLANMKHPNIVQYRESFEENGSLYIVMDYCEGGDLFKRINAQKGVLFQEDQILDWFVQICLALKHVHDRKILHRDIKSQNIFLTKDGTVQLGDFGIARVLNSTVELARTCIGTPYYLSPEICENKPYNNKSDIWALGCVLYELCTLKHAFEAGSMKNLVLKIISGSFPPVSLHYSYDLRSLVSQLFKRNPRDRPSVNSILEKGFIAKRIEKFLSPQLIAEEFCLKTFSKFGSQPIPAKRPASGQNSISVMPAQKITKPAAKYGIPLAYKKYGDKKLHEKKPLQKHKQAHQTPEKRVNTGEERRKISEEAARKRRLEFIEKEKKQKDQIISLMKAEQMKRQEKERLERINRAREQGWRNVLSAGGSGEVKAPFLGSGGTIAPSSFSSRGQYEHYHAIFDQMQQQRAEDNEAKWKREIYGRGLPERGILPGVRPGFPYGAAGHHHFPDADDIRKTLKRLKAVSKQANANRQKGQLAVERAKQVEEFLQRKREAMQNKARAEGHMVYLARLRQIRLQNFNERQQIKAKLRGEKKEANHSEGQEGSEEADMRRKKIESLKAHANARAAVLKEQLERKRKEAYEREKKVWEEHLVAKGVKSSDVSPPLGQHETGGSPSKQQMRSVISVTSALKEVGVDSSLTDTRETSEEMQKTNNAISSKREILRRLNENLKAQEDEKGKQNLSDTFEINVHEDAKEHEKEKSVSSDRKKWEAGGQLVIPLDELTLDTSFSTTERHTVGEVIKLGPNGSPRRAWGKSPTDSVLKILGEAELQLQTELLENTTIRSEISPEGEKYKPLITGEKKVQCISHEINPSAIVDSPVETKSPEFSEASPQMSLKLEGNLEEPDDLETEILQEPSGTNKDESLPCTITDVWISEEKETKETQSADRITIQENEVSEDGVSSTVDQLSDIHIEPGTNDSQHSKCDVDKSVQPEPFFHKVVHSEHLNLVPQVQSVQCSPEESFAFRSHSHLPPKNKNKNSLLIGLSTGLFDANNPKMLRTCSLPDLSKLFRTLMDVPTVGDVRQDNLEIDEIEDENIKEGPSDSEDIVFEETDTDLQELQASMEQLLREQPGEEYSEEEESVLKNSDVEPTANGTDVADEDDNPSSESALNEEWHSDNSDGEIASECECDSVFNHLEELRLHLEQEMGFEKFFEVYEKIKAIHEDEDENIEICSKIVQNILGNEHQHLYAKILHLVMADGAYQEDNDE
# [13] = biological target: T5, Serine/threonine-protein kinase Nek1 (Homo sapiens); conditions: at 1 µM
# [14] = biological target: T6, Serine/threonine-protein kinase Nek2 (Homo sapiens) (UniProt P51955); conditions: at 0.1 µM
# T6 sequence (whole entry): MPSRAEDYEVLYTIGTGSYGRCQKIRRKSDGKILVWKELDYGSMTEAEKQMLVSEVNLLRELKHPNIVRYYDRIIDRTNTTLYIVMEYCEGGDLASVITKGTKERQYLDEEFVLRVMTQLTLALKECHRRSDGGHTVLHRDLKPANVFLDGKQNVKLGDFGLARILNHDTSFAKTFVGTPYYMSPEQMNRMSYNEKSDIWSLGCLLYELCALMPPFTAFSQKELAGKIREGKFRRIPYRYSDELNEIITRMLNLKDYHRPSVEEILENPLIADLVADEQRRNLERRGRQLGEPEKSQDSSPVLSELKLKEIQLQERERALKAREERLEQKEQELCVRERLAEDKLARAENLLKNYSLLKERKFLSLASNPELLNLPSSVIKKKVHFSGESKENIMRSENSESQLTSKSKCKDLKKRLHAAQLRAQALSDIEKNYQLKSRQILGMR
# [15] = biological target: T6, Serine/threonine-protein kinase Nek2 (Homo sapiens); conditions: at 1 µM
# [16] = biological target: Serine/threonine-protein kinase Nek6 (Homo sapiens) (UniProt Q9HC98); conditions: at 0.1 µM
# Sequence of Serine/threonine-protein kinase Nek6 (Homo sapiens) (Q9HC98 whole entry): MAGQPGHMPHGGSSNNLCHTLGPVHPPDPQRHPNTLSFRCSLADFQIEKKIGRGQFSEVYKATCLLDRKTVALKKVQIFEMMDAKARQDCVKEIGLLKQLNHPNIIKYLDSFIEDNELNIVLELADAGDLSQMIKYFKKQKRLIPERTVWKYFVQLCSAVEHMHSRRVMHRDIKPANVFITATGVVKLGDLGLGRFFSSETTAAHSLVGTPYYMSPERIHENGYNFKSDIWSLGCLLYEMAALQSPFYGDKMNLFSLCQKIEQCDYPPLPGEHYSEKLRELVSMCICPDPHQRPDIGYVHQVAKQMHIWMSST
# [17] = biological target: Serine/threonine-protein kinase Nek6 (Homo sapiens) (UniProt Q9HC98); conditions: at 1 µM
# [18] = biological target: Serine/threonine-protein kinase Nek7 (Homo sapiens) (UniProt Q8TDX7); conditions: at 0.1 µM
# Sequence of Serine/threonine-protein kinase Nek7 (Homo sapiens) (Q8TDX7 whole entry, looked up): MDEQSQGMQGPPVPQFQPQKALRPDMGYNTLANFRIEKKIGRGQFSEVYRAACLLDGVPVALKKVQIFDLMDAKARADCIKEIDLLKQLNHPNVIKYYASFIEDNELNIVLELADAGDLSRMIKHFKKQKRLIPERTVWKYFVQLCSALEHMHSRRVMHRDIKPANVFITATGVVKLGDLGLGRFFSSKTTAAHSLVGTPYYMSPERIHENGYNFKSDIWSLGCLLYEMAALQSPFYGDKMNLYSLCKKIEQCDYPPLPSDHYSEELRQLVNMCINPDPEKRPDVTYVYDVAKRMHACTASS
# [19] = biological target: Serine/threonine-protein kinase Nek7 (Homo sapiens) (UniProt Q8TDX7); conditions: at 1 µM
# [20] = biological target: T7, Serine/threonine-protein kinase Nek9 (Homo sapiens) (UniProt Q8TD19); conditions: at 0.1 µM;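 note: reported value is the mean percent inhibition of NEK9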
# T7 sequence (whole entry): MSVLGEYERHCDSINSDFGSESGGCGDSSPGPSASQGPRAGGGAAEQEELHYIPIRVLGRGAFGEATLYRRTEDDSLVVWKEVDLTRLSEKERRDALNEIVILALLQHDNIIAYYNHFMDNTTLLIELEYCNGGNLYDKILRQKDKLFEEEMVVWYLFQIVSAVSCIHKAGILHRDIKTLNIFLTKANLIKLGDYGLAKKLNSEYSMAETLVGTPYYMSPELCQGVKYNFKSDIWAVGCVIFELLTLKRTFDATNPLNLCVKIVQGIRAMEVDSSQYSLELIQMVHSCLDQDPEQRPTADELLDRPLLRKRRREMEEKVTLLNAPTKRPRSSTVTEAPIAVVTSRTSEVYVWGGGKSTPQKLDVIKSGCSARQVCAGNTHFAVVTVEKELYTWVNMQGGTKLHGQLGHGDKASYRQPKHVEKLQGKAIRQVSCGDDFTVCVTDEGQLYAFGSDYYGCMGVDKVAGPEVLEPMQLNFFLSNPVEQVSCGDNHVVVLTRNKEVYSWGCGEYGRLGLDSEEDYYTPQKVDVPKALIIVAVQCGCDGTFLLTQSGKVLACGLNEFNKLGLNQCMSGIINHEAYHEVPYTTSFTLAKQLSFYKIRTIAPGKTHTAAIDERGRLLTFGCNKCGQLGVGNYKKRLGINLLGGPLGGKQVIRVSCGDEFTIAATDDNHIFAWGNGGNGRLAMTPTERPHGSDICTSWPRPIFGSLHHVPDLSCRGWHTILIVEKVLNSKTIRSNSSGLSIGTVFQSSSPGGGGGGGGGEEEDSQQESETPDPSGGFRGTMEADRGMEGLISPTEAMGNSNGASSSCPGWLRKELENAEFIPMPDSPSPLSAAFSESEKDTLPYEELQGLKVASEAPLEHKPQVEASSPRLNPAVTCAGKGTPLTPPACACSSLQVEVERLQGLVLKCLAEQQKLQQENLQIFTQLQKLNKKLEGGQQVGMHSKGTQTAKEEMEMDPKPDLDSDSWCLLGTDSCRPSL
# Sequence of Sphingosine kinase 1 (Homo sapiens) (Q9NYA1 whole entry): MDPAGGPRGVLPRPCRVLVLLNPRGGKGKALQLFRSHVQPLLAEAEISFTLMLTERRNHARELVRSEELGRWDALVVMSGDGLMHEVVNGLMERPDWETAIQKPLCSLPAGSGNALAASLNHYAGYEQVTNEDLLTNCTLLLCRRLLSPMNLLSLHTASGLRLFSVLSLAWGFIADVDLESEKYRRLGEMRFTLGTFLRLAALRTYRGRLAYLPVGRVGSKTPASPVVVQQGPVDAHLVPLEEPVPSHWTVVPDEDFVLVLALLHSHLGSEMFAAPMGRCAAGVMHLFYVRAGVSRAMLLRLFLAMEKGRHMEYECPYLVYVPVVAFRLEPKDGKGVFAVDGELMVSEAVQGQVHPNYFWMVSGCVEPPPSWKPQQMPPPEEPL
smiles,measurement,setting,value
Cc1ccc(NC(=O)CC2CC2)cc1-c1ccc(C(=O)NCC2CC2)cc1,inhibition,[1],-1.09%
same,inhibition,[2],0.51%
same,inhibition,[3],-0.13%
same,inhibition,[4],4.55%
same,inhibition,[5],8.23%
same,inhibition,[6],0.25%
same,inhibition,[7],1.31%
same,inhibition,[8],3.09%
same,inhibition,[9],3.67%
same,inhibition,[10],4.09%
same,inhibition,[11],3.27%
same,inhibition,[12],2.27%
same,inhibition,[13],3.32%
same,inhibition,[14],3.73%
same,inhibition,[15],3.66%
same,inhibition,[16],2.7%
same,inhibition,[17],0.33%
same,inhibition,[18],4.87%
same,inhibition,[19],4.36%
same,inhibition,[20],5.37%
